Hit rate of the full screen: of about 5,500 compounds, about 2,000 (36%) were called active. Roughly 18% stayed inconclusive and do not appear here. No stated cut-off is given here; in the data, active means normalized growth mostly below about 0.91 (no sharp cut-off); inconclusive means no clear call, values can overlap the other calls; inactive means mostly above about 0.92. The list shows a part of the results.
Test: chemical genetic growth profiling, strain panel (AID 1159580);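 further: tested at 20 µM; growth read once vehicle control cultures reached saturation at 30 °C; 1 = growth at the plate median or of vehicle wells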
Conditions: growth OD

Measured: normalized growth

CC(=O)Oc1cc(OC(C)=O)c2c(c1)O[C@H](c1ccc(OC(C)=O)c(OC(C)=O)c1)[C@@H](OC(C)=O)C2
inactive: S. cerevisiae deletion strains, locus YJR066W, strain TOR1, stronger effect = lower value 0.934 | S. cerevisiae deletion strains, locus YJR075W, strain HOC1, stronger effect = lower value 1.01 | S. cerevisiae deletion strains, locus YKL009W, strain mrt4, stronger effect = lower value 1.04 | S. cerevisiae deletion strains, locus YKL068W, stronger effect = lower value 0.987 | S. cerevisiae deletion strains, locus YKL085W, strain MDH1 (second series), stronger effect = lower value 0.983 | S. cerevisiae deletion strains, locus YKL085W, strain MDH1, stronger effect = lower value 0.983 | S. cerevisiae deletion strains, locus YKL160W, strain elf1, stronger effect = lower value 1 | S. cerevisiae deletion strains, locus YKL190W, strain CNB1, stronger effect = lower value 0.997 | S. cerevisiae deletion strains, locus YKR001C, strain vps1, stronger effect = lower value 0.97 | S. cerevisiae deletion strains, locus YKR026C, strain gcn3, stronger effect = lower value 0.972 | S. cerevisiae deletion strains, locus YKR091W, strain srl3, stronger effect = lower value 1 | S. cerevisiae deletion strains, locus YLL001W, strain dnm1, stronger effect = lower value 0.992 | S. cerevisiae deletion strains, locus YLL026W, stronger effect = lower value 0.995 | S. cerevisiae deletion strains, locus YLL041C, strain sdh2, stronger effect = lower value 0.997 | S. cerevisiae deletion strains, locus YLR027C, strain aat2, stronger effect = lower value 1.02 | S. cerevisiae deletion strains, locus YLR039C, strain RIC1, stronger effect = lower value 1.04 | S. cerevisiae deletion strains, locus YLR058C, strain SHM2, stronger effect = lower value 1 | S. cerevisiae deletion strains, locus YLR102C, strain apc9, stronger effect = lower value 0.986 | S. cerevisiae deletion strains, locus YLR113W, strain HOG1, stronger effect = lower value 0.966 | S. cerevisiae deletion strains, locus YLR221C, strain rsa3, stronger effect = lower value 1.01 | S. cerevisiae deletion strains, locus YLR258W, strain gsy2, stronger effect = lower value 1 | S. cerevisiae deletion strains, locus YLR262C, strain YPT6 (second series), stronger effect = lower value 0.998 | S. cerevisiae deletion strains, locus YLR262C, strain YPT6, stronger effect = lower value 1.09 | S. cerevisiae deletion strains, locus YLR268W, strain sec22, stronger effect = lower value 0.958 | S. cerevisiae deletion strains, locus YLR320W, strain mms22, stronger effect = lower value 0.977 | S. cerevisiae deletion strains, locus YLR330W, strain CHS5, stronger effect = lower value 0.995 | S. cerevisiae deletion strains, locus YLR342W, strain FKS1 (second series), stronger effect = lower value 0.979 | S. cerevisiae deletion strains, locus YLR342W, strain FKS1, stronger effect = lower value 0.994 | S. cerevisiae deletion strains, locus YLR357W, strain rsc2, stronger effect = lower value 0.992 | S. cerevisiae deletion strains, locus YLR370C, strain arc18, stronger effect = lower value 1.01 | S. cerevisiae deletion strains, locus YLR371W, strain rom2, stronger effect = lower value 0.959 | S. cerevisiae deletion strains, locus YLR384C, strain iki3, stronger effect = lower value 1 | S. cerevisiae deletion strains, locus YLR418C, strain cdc73, stronger effect = lower value 1.03 | S. cerevisiae deletion strains, locus YML016C, strain PPZ1, stronger effect = lower value 0.978 | S. cerevisiae deletion strains, locus YML032C, strain rad52, stronger effect = lower value 1.01 | S. cerevisiae deletion strains, locus YML120C, strain ndi1, stronger effect = lower value 1.01 | S. cerevisiae deletion strains, locus YML124C, strain tub3, stronger effect = lower value 0.981 | S. cerevisiae deletion strains, locus YMR058W, strain fet3, stronger effect = lower value 1 | S. cerevisiae deletion strains, locus YMR078C, strain ctf18, stronger effect = lower value 0.964 | S. cerevisiae deletion strains, locus YMR125W, strain sto1, stronger effect = lower value 0.996 | S. cerevisiae deletion strains, locus YMR129W, stronger effect = lower value 1 | S. cerevisiae deletion strains, locus YMR205C, strain PFK2, stronger effect = lower value 0.972 | S. cerevisiae deletion strains, locus YMR223W, strain ubp8, stronger effect = lower value 1 | S. cerevisiae deletion strains, locus YMR231W, strain pep5, stronger effect = lower value 1 | S. cerevisiae deletion strains, locus YMR307W, strain GAS1, stronger effect = lower value 1.1 | S. cerevisiae deletion strains, locus YNL067W, strain RPL9B, stronger effect = lower value 1 | S. cerevisiae deletion strains, locus YNL071W, strain lat1, stronger effect = lower value 1.01 | S. cerevisiae deletion strains, locus YNL153C, strain GIM3, stronger effect = lower value 1 | S. cerevisiae deletion strains, locus YNL183C, strain NPR1, stronger effect = lower value 0.904 | S. cerevisiae deletion strains, locus YNL209W, strain ssb2, stronger effect = lower value 1 | S. cerevisiae deletion strains, locus YNL233W, strain BNI4, stronger effect = lower value 0.983 | S. cerevisiae deletion strains, locus YNL248C, strain rpa49, stronger effect = lower value 1.01 | S. cerevisiae deletion strains, locus YNL250W, strain rad50, stronger effect = lower value 0.977 | S. cerevisiae deletion strains, locus YNL271C, strain bni1, stronger effect = lower value 0.975 | S. cerevisiae deletion strains, locus YNL298W, strain CLA4, stronger effect = lower value 0.979 | S. cerevisiae deletion strains, locus YNL307C, strain MCK1, stronger effect = lower value 0.98 | S. cerevisiae deletion strains, locus YNL322C, strain KRE1 (second series), stronger effect = lower value 0.997 | S. cerevisiae deletion strains, locus YNL322C, strain KRE1, stronger effect = lower value 0.998 | S. cerevisiae deletion strains, locus YNR049C, strain mso1, stronger effect = lower value 0.995 | S. cerevisiae deletion strains, locus YNR052C, strain pop2, stronger effect = lower value 0.981 | S. cerevisiae deletion strains, locus YOL012C, strain htz1 0.674 | S. cerevisiae deletion strains, locus YOL147C, strain pex11, stronger effect = lower value 1 | S. cerevisiae deletion strains, locus YOR001W, strain rrp6, stronger effect = lower value 0.997 | S. cerevisiae deletion strains, locus YOR061W, strain CKA2, stronger effect = lower value 0.977 | S. cerevisiae deletion strains, locus YOR069W, strain VPS5, stronger effect = lower value 0.989 | S. cerevisiae deletion strains, locus YOR070C, strain gyp1, stronger effect = lower value 1 | S. cerevisiae deletion strains, locus YOR080W, strain dia2, stronger effect = lower value 0.998 | S. cerevisiae deletion strains, locus YOR083W, strain WHI5, stronger effect = lower value 1.01 | S. cerevisiae deletion strains, locus YOR106W, strain vam3, stronger effect = lower value 1 | S. cerevisiae deletion strains, locus YOR136W, strain idh2, stronger effect = lower value 0.965 | S. cerevisiae deletion strains, locus YOR144C, strain elg1, stronger effect = lower value 0.982 | S. cerevisiae deletion strains, locus YOR184W, strain ser1, stronger effect = lower value 0.986 | S. cerevisiae deletion strains, locus YOR231W, strain MKK1, stronger effect = lower value 0.974 | S. cerevisiae deletion strains, locus YOR265W, strain rbl2, stronger effect = lower value 1 | S. cerevisiae deletion strains, locus YOR270C, strain vph1, stronger effect = lower value 0.988 | S. cerevisiae deletion strains, locus YOR290C, strain snf2, stronger effect = lower value 0.961 | S. cerevisiae deletion strains, locus YOR316C, strain cot1, stronger effect = lower value 0.986 | S. cerevisiae deletion strains, locus YPL051W, strain arl3, stronger effect = lower value 1.01 | S. cerevisiae deletion strains, locus YPL055C, strain LGE1, stronger effect = lower value 0.999 | S. cerevisiae deletion strains, locus YPL078C, strain atp4, stronger effect = lower value 1.02 | S. cerevisiae deletion strains, locus YPL106C, strain sse1, stronger effect = lower value 0.996 | S. cerevisiae deletion strains, locus YPL240C, strain hsp82, stronger effect = lower value 0.992 | S. cerevisiae deletion strains, locus YPL241C, strain CIN2, stronger effect = lower value 0.999 | S. cerevisiae deletion strains, locus YPL256C, strain CLN2, stronger effect = lower value 0.974 | S. cerevisiae deletion strains, locus YPR119W, strain clb2, stronger effect = lower value 0.979 | S. cerevisiae deletion strains, locus YPR141C, strain kar3, stronger effect = lower value 0.981 | S. cerevisiae deletion strains, locus YPR163C, strain tif3, stronger effect = lower value 0.994 | S. cerevisiae deletion strains, locus YPR167C, strain met16, stronger effect = lower value 0.978 | S. cerevisiae deletion strains, strain wtn01, stronger effect = lower value 0.951 | S. cerevisiae strains, strain wild type, stronger effect = lower value 0.993
